The structures appear in SMILES notation. Unmarked numbers belong to inactive results. Active and inactive are the calls of the source.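 The calls were made as follows, unless noted: active = mean inhibition over 43.08%, the solvent-only control mean plus 3 SD; inactive = the rest.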

This is an account of results in PubChem BioAssay.

In test [1] the target is Nuclear receptor coactivator 3 (Homo sapiens) (UniProt Q9Y6Q9). Put plainly: NCOA3 GAL4-fusion reporter inhibition – cell-based, luminescence, quadruplicate, confirmation (AID 588792).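 Also: 0% = DMSO treated cells and 100% = gossypol at 36 µM.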 The conditions noted are these: HEK293 GAL4-SRC3 luciferase reporter, at 3.6 µM, active compounds read high.
Chain of Nuclear receptor coactivator 3 (Homo sapiens) (Q9Y6Q9 whole entry, looked up, the tested form may be a part): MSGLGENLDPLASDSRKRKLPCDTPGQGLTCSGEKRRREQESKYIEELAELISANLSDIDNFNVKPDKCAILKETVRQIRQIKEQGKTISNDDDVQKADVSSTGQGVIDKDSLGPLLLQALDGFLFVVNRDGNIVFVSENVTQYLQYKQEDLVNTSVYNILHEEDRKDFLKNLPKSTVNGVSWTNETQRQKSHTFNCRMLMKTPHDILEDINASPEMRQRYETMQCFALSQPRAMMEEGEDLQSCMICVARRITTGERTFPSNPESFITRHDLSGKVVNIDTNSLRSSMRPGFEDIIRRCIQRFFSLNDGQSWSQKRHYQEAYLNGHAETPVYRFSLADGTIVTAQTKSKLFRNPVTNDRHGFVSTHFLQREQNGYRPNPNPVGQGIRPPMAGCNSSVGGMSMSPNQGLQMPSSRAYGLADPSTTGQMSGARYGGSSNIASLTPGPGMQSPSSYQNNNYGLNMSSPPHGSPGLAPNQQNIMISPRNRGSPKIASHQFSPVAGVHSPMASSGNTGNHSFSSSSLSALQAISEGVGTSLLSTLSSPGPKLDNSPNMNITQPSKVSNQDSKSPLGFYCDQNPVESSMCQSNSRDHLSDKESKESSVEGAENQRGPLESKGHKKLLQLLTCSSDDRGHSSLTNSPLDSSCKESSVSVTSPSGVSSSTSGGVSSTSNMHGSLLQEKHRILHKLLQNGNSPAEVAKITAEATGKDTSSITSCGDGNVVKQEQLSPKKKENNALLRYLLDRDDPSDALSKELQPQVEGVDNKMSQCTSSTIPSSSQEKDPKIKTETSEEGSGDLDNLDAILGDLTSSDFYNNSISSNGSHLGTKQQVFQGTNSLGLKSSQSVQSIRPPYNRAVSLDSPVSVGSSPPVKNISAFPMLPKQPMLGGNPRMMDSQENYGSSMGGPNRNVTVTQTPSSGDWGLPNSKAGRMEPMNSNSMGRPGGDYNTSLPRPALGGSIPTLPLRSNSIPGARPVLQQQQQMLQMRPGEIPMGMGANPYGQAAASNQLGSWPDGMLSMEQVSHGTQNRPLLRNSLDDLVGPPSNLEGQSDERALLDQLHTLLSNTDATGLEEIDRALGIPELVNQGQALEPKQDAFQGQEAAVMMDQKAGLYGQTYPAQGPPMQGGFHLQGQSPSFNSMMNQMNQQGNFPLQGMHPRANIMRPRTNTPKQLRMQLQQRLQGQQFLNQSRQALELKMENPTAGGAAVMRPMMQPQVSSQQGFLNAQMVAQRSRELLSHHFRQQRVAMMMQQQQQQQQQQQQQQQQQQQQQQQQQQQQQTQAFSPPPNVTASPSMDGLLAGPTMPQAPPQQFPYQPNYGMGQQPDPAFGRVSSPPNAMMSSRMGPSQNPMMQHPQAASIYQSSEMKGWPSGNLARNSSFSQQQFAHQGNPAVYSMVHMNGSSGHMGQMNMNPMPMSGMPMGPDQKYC
Test [2] relates to transactivating tegument protein VP16 (Human herpesvirus 1), Gal4-VP16 luciferase reporter. The test is described as follows: repression of VP16-driven luciferase reporter – cell-based, luminescence, high throughput, counter-screen for SRC3 inhibitor project (AID 588794; in the data active = inhibition above about 30%). The conditions noted are these: mammalian cells, at 3.6 µM, active compounds read high.
In test [3] the test system is transactivating tegument protein VP16 (Human herpesvirus 1). The test is described as follows: compounds suppressing VP16-driven luciferase signal – cell-based, luminescence, single concentration, counter-screen for SRC2 inhibitor project (AID 652007; in the data active = inhibition above about 36%). The conditions noted are these: cell-based VP16 transactivation luciferase reporter, at 8.9 µM, active compounds read high.

Test [4] has as its target Nuclear receptor coactivator 2 (Homo sapiens) (UniProt Q15596). Put plainly: inhibition of GAL4-SRC2 driven luciferase expression – cell-based, luminescence, HEK293, triplicate, confirmation (AID 652008;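 active = mean inhibition above 46.5%, the solvent-only control mean plus 3 SD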;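 also: 0% = DMSO-treated cells and 100% = Gossypol at 36 µM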). The conditions noted are these: HEK293 GAL4-SRC2 luciferase reporter, at 8.9 µM, active compounds read high.
Test [5] in a line: StAR promoter reporter inhibitors, counter-screen for LRH-1 inverse agonist project, cell-based, luminescence, high throughput (AID 651611; in the data active = inhibition above about 28%). The conditions noted are these: StAR promoter luciferase reporter counterscreen, at 3.6 µM, active compounds read high.
Test [6] deals with Nuclear receptor subfamily 5 group A member 2 (Homo sapiens) (UniProt O00482). Put plainly: NR5A2 activity suppression in reporter cells – cell-based, luminescence, confirmation (AID 651613; in the data active = inhibition above about 42%;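 also: HEK293T cells co-transfected with LRH-1 and StAR promoter luciferase reporter; 0% = vehicle wells and 100% = parental cells lacking receptor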). The conditions noted are these: cell-based LRH-1 luciferase reporter, inverse agonism; at 3.6 µM; active compounds read high.
Chain of Nuclear receptor subfamily 5 group A member 2 (Homo sapiens) (O00482 whole entry, looked up): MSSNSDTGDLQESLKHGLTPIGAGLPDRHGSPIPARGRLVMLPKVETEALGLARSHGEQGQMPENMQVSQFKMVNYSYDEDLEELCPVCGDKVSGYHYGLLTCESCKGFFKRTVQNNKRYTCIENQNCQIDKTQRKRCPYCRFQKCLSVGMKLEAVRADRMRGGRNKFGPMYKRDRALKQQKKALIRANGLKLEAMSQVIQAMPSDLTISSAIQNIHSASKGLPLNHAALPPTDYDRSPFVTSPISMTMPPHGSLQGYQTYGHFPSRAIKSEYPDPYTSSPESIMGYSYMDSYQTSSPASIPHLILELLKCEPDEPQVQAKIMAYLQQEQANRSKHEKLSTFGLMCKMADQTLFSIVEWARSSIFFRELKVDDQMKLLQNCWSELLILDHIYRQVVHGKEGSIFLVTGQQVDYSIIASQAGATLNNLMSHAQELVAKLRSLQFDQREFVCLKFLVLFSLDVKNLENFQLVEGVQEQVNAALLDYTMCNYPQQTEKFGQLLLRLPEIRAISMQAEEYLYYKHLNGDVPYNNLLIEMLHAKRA
The target of test [7] is Steroidogenic factor 1 (Homo sapiens) (UniProt Q13285). Put plainly: inverse agonism at SF1 nuclear receptor – cell-based, luminescence, high throughput, counter-screen for LRH-1 inverse agonist project (AID 651614; in the data active = inhibition above about 44%;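 also: cells cotransfected with StAR promoter reporter and SF1 expression vector; 0% = vehicle on cells with receptor and 100% = vehicle on cells lacking receptor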). The conditions noted are these: cell-based SF1 luciferase reporter, at 3.6 µM, active compounds read high.
Chain of Steroidogenic factor 1 (Homo sapiens) (Q13285 whole entry, looked up, the tested form may be a part): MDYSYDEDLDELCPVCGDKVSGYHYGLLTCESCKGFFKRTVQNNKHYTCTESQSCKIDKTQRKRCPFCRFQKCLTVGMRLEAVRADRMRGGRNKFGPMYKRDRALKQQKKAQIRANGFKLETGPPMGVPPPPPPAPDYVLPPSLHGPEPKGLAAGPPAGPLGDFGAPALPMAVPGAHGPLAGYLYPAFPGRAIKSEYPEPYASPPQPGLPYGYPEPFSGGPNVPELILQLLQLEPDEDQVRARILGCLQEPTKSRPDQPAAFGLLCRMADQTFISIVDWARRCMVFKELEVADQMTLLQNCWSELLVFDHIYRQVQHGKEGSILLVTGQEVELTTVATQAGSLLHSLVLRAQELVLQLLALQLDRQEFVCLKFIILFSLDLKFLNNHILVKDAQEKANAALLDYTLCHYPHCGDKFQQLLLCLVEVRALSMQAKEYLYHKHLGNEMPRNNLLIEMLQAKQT
Test [8] can be described thus: compounds suppressing VP16-driven luciferase signal – cell-based, luminescence, high throughput, counter-screen for LRH-1 inverse agonist project (AID 651615; in the data active = inhibition above about 33%). The conditions noted are these: Gal4-VP16 luciferase reporter cells, at 3.6 µM, active compounds read high.

Chain of Nuclear receptor coactivator 2 (Homo sapiens) (Q15596 whole entry, looked up, the tested form may be a part): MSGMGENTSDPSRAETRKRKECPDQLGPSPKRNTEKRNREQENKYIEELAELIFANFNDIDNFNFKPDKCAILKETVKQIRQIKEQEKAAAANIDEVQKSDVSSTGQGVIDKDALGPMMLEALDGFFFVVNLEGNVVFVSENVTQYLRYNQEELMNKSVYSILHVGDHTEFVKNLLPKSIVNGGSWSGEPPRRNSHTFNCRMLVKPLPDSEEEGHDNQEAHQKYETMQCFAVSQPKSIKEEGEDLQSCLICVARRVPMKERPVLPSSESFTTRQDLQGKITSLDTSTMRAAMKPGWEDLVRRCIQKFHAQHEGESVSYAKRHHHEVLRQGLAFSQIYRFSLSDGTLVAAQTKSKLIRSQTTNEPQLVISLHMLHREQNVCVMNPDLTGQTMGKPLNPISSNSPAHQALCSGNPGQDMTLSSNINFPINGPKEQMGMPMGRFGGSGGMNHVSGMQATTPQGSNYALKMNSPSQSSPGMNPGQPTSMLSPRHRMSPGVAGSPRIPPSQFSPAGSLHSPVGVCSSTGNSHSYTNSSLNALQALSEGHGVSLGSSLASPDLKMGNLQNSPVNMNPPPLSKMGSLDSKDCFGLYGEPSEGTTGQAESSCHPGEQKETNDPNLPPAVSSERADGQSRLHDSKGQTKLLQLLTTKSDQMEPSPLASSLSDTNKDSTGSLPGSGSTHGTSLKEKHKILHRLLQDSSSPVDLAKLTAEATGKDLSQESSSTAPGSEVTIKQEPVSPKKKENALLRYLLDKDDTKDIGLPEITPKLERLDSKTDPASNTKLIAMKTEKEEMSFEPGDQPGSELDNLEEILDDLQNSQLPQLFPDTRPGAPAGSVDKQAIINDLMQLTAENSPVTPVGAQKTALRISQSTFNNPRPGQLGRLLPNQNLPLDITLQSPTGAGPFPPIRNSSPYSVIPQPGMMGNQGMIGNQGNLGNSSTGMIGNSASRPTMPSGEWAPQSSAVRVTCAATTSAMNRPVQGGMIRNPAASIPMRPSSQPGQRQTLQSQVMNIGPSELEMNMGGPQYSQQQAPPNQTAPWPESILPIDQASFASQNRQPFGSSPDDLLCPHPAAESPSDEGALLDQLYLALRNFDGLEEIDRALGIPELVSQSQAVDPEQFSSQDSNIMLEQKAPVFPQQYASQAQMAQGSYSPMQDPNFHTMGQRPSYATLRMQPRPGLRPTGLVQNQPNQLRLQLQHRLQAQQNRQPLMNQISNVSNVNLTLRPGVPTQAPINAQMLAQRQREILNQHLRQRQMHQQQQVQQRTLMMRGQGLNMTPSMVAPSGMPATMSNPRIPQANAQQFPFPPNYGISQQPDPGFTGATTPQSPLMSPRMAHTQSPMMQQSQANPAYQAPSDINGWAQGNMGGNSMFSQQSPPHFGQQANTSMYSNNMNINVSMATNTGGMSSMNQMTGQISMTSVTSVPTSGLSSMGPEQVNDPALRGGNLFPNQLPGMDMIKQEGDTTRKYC

For `O=C(/C=C\Nc1ccc2c(c1)OCO2)c1ccccn1`, the inhibition in test [1] was 22.5%; in test [2] it was 14.7%; in test [3], 29.3%; in test [4], 62% (active).

For the compound `O=C1Cc2c([nH]c3ccc([N+](=O)[O-])cc23)-c2ccccc2N1`, the inhibition in test [1] is 91.9% (active); in test [2], 88.9% (active); in test [3] it was 23.5%; in test [4], 51% (active).

On to `COc1ccc(/C=C/C(=O)c2ccc3c4c(cccc24)CC3)cc1OC`, for which the inhibition in test [1] is 21.5%; in test [2] it was 25.6%; in test [3] it was 25.2%; in test [4], 67.6% (active).

`S=C(NCCCc1cnc[nH]1)NCCCN(Cc1ccc(Cl)cc1)c1ccc(Br)cn1`: the inhibition in test [1] is 83.9% (active); in test [2] it was 57.4% (active); in test [5], 91.2% (active); in test [6], 102% (active); in test [7] it was 96.4% (active); in test [8], 82.4% (active). Moreover, the inhibition in test [3] was -0.33%; in test [4] it was 51.4% (active).

Take `COc1ccc(OCC(=O)N/N=C/c2ccc(O[C@@H]3O[C@H](CO)[C@@H](O)[C@H](O)[C@H]3O)cc2)cc1`: the inhibition is 20.5% in test [1], 60.1% (active) in test [2], 64.5% (active) in test [6] and 72.1% (active) in test [7].

For the compound `CCOc1ccc(C(=O)C(CCC(CN(C)C)C(=O)c2ccc(OCC)cc2)CN(C)C)cc1` (stereo not given), the inhibition is -1.23% in test [1], 34.5% (active) in test [2], 42.6% (active) in test [3] and 54.2% (active) in test [4].

For `COCC1CCN(C(=O)c2cc(COc3cccc4cnccc34)on2)CC1`, the inhibition in test [1] is 11.1%; in test [2] it was 37.7% (active); in test [3] it was 3.58%; in test [4], 43.1%.

With `Cc1cc(Sc2nnc(N)s2)c2ccccc2n1`, the inhibition in test [1] is -6.91%; in test [2], 22.2%; in test [3], 11.7%; in test [4], 32%.

On to `O=c1cc(CCl)nc(Cc2c(Cl)cccc2Cl)[nH]1`, for which the inhibition in test [1] is 21.2%; in test [2], -8.27%; in test [3], 16.8%; in test [4], 54.1% (active).

With `COc1ccc(-c2noc(CCC(=O)NCCCN3CCC(Cc4ccccc4)CC3)n2)cc1`, the inhibition in test [1] was -0.27%; in test [2] it was 10.7%; in test [3], -4.69%; in test [4], 15.6%.

As to `Cc1ccccc1Nc1nc(N)nc(CCl)n1`, the inhibition is 22.9% in test [1], 0.42% in test [2], -11.3% in test [3] and 52.5% (active) in test [4].

Consider `CC(C)(C)C(=O)Nc1ccc(-c2cc3cc(Cl)ccc3o2)cc1`, for which the inhibition was -53% in test [1], -26.2% in test [2], -83.9% in test [3] and -30.7% in test [4].

`COc1cc(/C=C/C(=O)c2ccc(F)cc2)cc(OC)c1OC`: the inhibition in test [1] is 50.5% (active); in test [2], 34.7% (active); in test [3] it was 21.9%; in test [4], 28.1%.

For `CCOc1cc(/C=C2\COc3ccccc3C2=O)ccc1OCC(=O)N(C)C`, the inhibition in test [1] is 17.5%; in test [2] it was 28.5%; in test [3] it was 32.2%; in test [4], 27.8%.

In the case of `Cn1c(/C=C/c2ccc(Br)cc2)c([N+](=O)[O-])c(=O)n(C)c1=O`, the inhibition in test [1] is 45.2% (active); in test [2], 47.8% (active); in test [3], 15.8%; in test [4] it was 40.7%.

As for `COc1ccc(C(=O)Nc2ccc(C)cn2)c(OC)c1`, the inhibition in test [1] is -0.48%; in test [2], -4.91%; in test [3] it was 23.7%; in test [4], 49.8% (active).

With `Cc1ccc(C2=NN(C(=O)CCl)C(c3cccs3)C2)o1` (stereo not given), the inhibition in test [1] was 36.8%; in test [2] it was 13.5%; in test [3], 17.2%; in test [4], 56.9% (active).

Regarding `O=C(N[C@@H](Cc1ccccc1)C(=O)CCl)OCc1ccccc1`, the inhibition in test [1] was 31.5%; in test [2], 40.4% (active); in test [3], 64.2% (active); in test [4], 69.3% (active).

On to `Cc1cccc(C)c1NS(=O)(=O)c1ccc(-c2cnc(C3CC3)o2)cc1`, for which the inhibition in test [1] is 43.2% (active); in test [2] it was 15.3%; in test [3], 2.97%; in test [4], 17.2%.

As for `CC(C)C(=O)NC(c1ccco1)c1ccc2cccnc2c1O` (stereo not given), the inhibition in test [1] is 32.7%; in test [2], 20.6%; in test [3], -13.3%; in test [4] it was 8.96%.

`Cc1cc(C)cc(OCC(=O)NCC2CCCO2)c1` (stereo not given): the inhibition in test [1] was 18.4%; in test [2] it was -9.18%; in test [3], -1.96%; in test [4], 28.9%.

`COc1ccc(COC(=O)C2=C(C)NC(=O)NC2c2ccc(F)cc2)cc1` (stereo not given): the inhibition in test [1] was 34.1%; in test [2], 28.1%; in test [3] it was 10.2%; in test [4], 31.4%.

Regarding `CCCCn1c(CCl)nc2cc(S(=O)(=O)N3CCOCC3)ccc21`, the inhibition is 71.6% (active) in test [1], 34.6% (active) in test [2], 22% in test [3] and 64.1% (active) in test [4].

Regarding `O=C(NC(CSCc1ccccc1)C(=O)N/N=C/c1ccc(O)cc1O)c1ccc([N+](=O)[O-])cc1` (stereo not given), the inhibition in test [1] was 31.7%; in test [2] it was 34.8% (active); in test [3], -26.8%; in test [4], 8.58%.
